A selection: hits, their analogues and other compounds. The true share with any hit is near 11%.
Luciferase inh: Photinus pyralis luciferase inhibition; purified P. pyralis luciferase, luminescence, biochemical; Potency, µM (top dose mostly 115 µM), most hits filed as inhibitors; 76,000 compounds, 2.5% hits; active means well fitted curve in the direction sought with a large enough effect; inconclusive means small, poorly fitted or top-dose-only effect, or another doubt; inactive means no such curve, though single readings can be large; an effect the other way counts as inactive or inconclusive; further: on the % scale 0 is the no-effect control and ±100 the full control effect; nearly all actives have a fitted effect of over 65% in size
Target sequence (P08659 whole entry, looked up): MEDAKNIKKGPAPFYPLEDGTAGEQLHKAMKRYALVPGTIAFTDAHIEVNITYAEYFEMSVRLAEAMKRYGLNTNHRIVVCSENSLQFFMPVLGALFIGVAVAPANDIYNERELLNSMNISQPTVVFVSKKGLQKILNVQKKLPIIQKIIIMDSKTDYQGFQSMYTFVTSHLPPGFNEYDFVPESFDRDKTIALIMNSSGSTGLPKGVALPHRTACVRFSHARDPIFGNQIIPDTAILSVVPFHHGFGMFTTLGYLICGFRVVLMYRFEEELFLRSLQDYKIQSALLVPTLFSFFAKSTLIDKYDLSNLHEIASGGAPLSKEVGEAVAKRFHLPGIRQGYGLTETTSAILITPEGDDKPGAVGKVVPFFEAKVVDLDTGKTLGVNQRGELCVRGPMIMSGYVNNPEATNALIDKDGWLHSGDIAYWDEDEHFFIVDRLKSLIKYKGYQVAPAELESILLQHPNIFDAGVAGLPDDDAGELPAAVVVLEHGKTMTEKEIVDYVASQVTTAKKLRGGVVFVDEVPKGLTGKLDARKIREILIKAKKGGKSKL
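Luminescence read by CCD imager after adding enzyme (10nM final) to wells holding compound, titrated in qHTS. Substrates 10uM each D-luciferin and ATP; buffer 50mM Tris acetate pH 7.5, 10mM Mg acetate, Tween-20, BSA.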
NPR1 antag: human Npr1 receptor antagonism. P16066. HEK293 hNpr1 GloSensor cGMP, ANP-stimulated luminescence. Potency, µM (doses to about 46.3 µM), inactives show at the highest dose activity change, negative = inhibition, most hits filed as inhibitors. 76,000 compounds, 1.6% hits. AID 1347048; further: on the % scale 0 is the no-effect control and ±100 the full control effect; nearly all actives have a fitted effect of over 60% in size
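Compound pre-incubated 30 min at room temperature on GloSensor-loaded HEK293 cells stably carrying hNpr1 and the pGS-40F cGMP biosensor. Stimulation uses hNppA at 0.1 nM final; luminescence is taken at baseline and 20 min post-agonist.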
3T3 cytotox: kills NIH 3T3 cells; NIH 3T3 viability, CellTiter-Glo ATP luminescence, 48-72 h; Potency, µM (doses to about 96.7 µM), inactives show top-dose activity change, negative = cytotoxicity, most hits filed as inhibitors; 94,000 compounds, 4.3% hits; active means well fitted curve in the direction sought with a large enough effect; inconclusive means small, poorly fitted or top-dose-only effect, or another doubt; inactive means no such curve, though single readings can be large; an effect the other way counts as inactive or inconclusive; further: on the % scale 0 is the no-effect control and ±100 the full control effect; nearly all actives have a fitted effect of over 55% in size
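Luminescent ATP readout (CellTiter-Glo, 10 min RT) after 48 or 72 hr compound exposure of NIH 3T3 cells seeded at 400 cells/well in 1536-well format; quantitative HTS.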
HEK cytotox: HEK 293 cell cytotoxicity. HEK 293 viability, ATP luminescence (CellTiter-Glo), 48-72 h. Potency, µM (series often up to 115 µM), inactives show at the highest dose activity change, negative = cytotoxicity, most hits filed as inhibitors. 94,000 compounds, 6.6% hits; active means well fitted curve in the direction sought with a large enough effect; inconclusive means small, poorly fitted or top-dose-only effect, or another doubt; inactive means no such curve, though single readings can be large; an effect the other way counts as inactive or inconclusive; further: on the % scale 0 is the no-effect control and ±100 the full control effect; nearly all actives have a fitted effect of over 60% in size
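HEK 293 cells at 250 cells/well were exposed to compounds by pintool transfer for 48 or 72 hr at 37 degree Celsius, 5% CO2. Viability was read as ATP-coupled luminescence with CellTiter-Glo after 10 min at room temperature.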
NPR1 antag cnf: hNpr1 antagonism, confirmation assay; shares compounds with NPR1 antag; HEK293 hNpr1 cGMP GloSensor luminescence, ANP-stimulated; Potency, µM (titrated, usually from 57.6 µM), inactives show at the highest dose activity change, negative = inhibition, hits mostly inhibitors; 1,400 compounds, 76% hits; AID 1347044; further: nearly all actives have a fitted effect of over 70% in size
NPR2 antag: antagonizes human Npr2, subtype selectivity check; HEK293 hNpr2 GloSensor cGMP luminescence, CNP-stimulated; 1,400 compounds, 67% hits; Potency, µM (doses to about 57.6 µM), for inactives: at the highest dose activity change, negative = inhibition, hits mostly inhibitors; shares compounds with NPR1 antag; further: nearly all actives have a fitted effect of over 70% in size
FLuc counter: inhibits firefly luciferase, false Npr1 antagonist flag. AID 1347047. 1,400 compounds, 0.7% hits. shares compounds with NPR1 antag. Potency, µM (doses to about 57.6 µM), without a hit: at the top dose activity change, negative = inhibition, actives largely listed as inhibitors. purified FLuc enzyme, luminescence, Km substrate; active means well fitted curve in the direction sought with a large enough effect; inconclusive means small, poorly fitted or top-dose-only effect, or another doubt; inactive means no such curve, though single readings can be large; an effect the other way counts as inactive or inconclusive; further: 0% is about no effect
GloSensor ctrl: counter-screen for Npr1 antagonists: GloSensor control cell line | 1,400 compounds, 69% hits | AID 1347051 | Potency, µM (doses to about 57.6 µM), inactives show at the highest dose activity change, negative = inhibition, most hits filed as inhibitors | HEK293 GloSensor cGMP, SNP-stimulated, luminescence | shares compounds with NPR1 antag; further: on the % scale 0 is the no-effect control and ±100 the full control effect; nearly all actives have a fitted effect of over 70% in size
The depositor's hits bear a star; i = inactive; ? = inconclusive; . = no result given; [ ] = remark or other dose. Unless noted, the call rests on the fitted dose curve. Potency means the concentration at half of the fitted maximal effect.

SMILES	Luciferase inh	NPR1 antag	3T3 cytotox	HEK cytotox	NPR1 antag cnf	NPR2 antag	FLuc counter	GloSensor ctrl
O=C(Nc1ccc(F)c(Cl)c1)C1=NO[C@@H]2CN(Cc3cccnc3)C[C@H]12	i	28µM*	?	?	35µM*	35µM*	-3%[86.2 µM]	31µM*
Clc1ccc(C2Cn3nnc(-c4nc(C5CC5)no4)c3CO2)cc1 (centres undefined)	i	?	?	?	?	-22%	4%	1%
O=C(Cc1cccc(F)c1)N1CCC2(CC1)NC(=O)N(Cc1ccccc1Cl)C2=O	i	?	?	?	?	-26%	3%	-24%
CCOC(=O)c1ccc(NC(=O)N2Cc3[nH]cnc3C[C@H]2c2nc(-c3ccncc3)no2)cc1	i	-5%	?	-11%	.	.	.	.
O=C(C1CN(C2CCCCC2)C(=O)N1)N1CCN(Cc2ccccc2)CC1 (centres undefined)	.	.	-12%	3%	.	.	.	.
COCc1nc(-c2ccc(OC3CCN(Cc4ccc(C(F)(F)F)cc4)C3)cc2)no1 (centres undefined)	i	7.9µM*	?	?	8.6µM*	11µM*	2%	7.7µM*
c1ccc(-n2cc(CN3CCC(Oc4ccncc4)CC3)nn2)cc1	i	?	?	?	?	?	1%	?
COc1ccc(-n2c(=O)c3c(n2Cc2ccccc2)CN(Cc2c[nH]c4ccccc24)CC3)cc1	i	-17%	?	?	.	.	.	.
Cc1ccc(NC(=O)CN2C(=O)NC(c3ccc(Cl)cc3)C3=C2COC3=O)c(Cl)c1 (centres undefined)	i	?	?	45µM*	?	-28%	4%	-20%
CCNc1cc(N2CCC(CCC(=O)N3CCCN(c4ncccn4)CC3)CC2)ncn1	i	?	-24%	?	24µM*	?	2%	24µM*
O=C(CCn1cc(Cl)cn1)N1CCOC(c2ccc(Cl)cc2)C1 (centres undefined)	i	?	-6%	79µM*	?	?	4%	0%
O=C(Nc1cccc(C(F)(F)F)c1)N[C@H]1CO[C@H]2[C@@H]1OC[C@@H]2n1nnnc1Oc1ccccc1	i	0%	-1%	i	.	.	.	.
CS(=O)(=O)N1CCc2ccc(C(=O)Nc3ccc(Oc4ccccc4)cc3)cc21	i	1.6µM*	-21%	?	2.7µM*	3.4µM*	-1%	2.4µM*
Cc1nn2c(c1-c1ccccc1-c1ccccc1)N(Cc1cccc(O)c1)CCC2	i	2.2µM*	?	?	3.1µM*	5µM*	-1%[86.2 µM]	3.5µM*
Cn1nccc1-c1ncc2c(n1)OCCN(Cc1ccc(F)cc1F)C2=O	i	35µM*	?	?	35µM*	35µM*	5%[86.2 µM]	40µM*
CCCCOc1ccc(C(=O)N2CCC(Cc3nc(-c4cnccn4)no3)CC2)cc1	i	?	?	?	?	?	3%	?
COc1cccc(N2CCN(c3nc(C(=O)NCc4ccccc4F)cs3)CC2)c1	i	13µM*	?	45µM*	27µM*	?	-3%	?
O=C1COCC2(CN1)CN(c1ccc(Oc3ccccc3)cc1)C2	i	7.1µM*	?	?	11µM*	9.9µM*	-4%[86.2 µM]	9.9µM*
Cc1ccsc1C(=O)N1CCC(Oc2ccccc2)C1 (centres undefined)	.	.	-27%	?	.	.	.	.
COc1ccccc1OCCNC(=O)C1CCN(c2cc(C(F)(F)F)nc(C)n2)CC1	i	?	?	?	-22%	-7%	-3%	0%
O=C(CCC(F)(F)F)N1CCC(CCC(=O)N2CCC(Cc3ccccc3)CC2)CC1	i	?	?	?	.	.	.	.
O=C(C[C@@H]1CCNC[C@@H]1Cc1cc(CC2CCCCC2)on1)NCc1ccccc1	i	14µM*	32µM*	?	20µM*	28µM*	5%[86.2 µM]	18µM*
COc1ccc(C(=O)Nc2ccc(-c3noc([C@@H]4CCCN4CC4CCCCC4)n3)cn2)cc1	i	10µM*	?	45µM*	6.9µM*	12µM*	-25%	12µM*
CCOc1ccccc1C(=O)N1CCC(Cc2nc(-c3ccc(OC)cc3)no2)CC1	i	11µM*	?	?	24µM*	22µM*	1%	24µM*
CC(=O)NCCC(=O)N1Cc2ccccc2CC2(CCCN2CC2CCNC2)C1 (centres undefined)	.	.	-28%	-8%	.	.	.	.
SMILES	Luciferase inh	NPR1 antag	3T3 cytotox	HEK cytotox	NPR1 antag cnf	NPR2 antag	FLuc counter	GloSensor ctrl
COc1ccc(NC(=O)N2CCCC(c3noc(COc4ccccc4)n3)C2)c(C)c1 (centres undefined)	i	?	-52%	?	24µM*	?	0%	22µM*
COc1ccc(-c2cccc(C(=O)N3CCN(C(=O)NC4CCCC4)CC3)c2)nn1	.	.	-8%	4%	.	.	.	.
O=C(NC[C@H]1O[C@@H]2C[C@@H](CC(=O)N3CCOCC3)O[C@@H]2[C@@H]1O)NC1CCCCC1	i	6%[70.6 µM]	i	i	.	.	.	.
O=C(CNC(=O)c1ccc(-c2cccc(C(F)(F)F)c2)cc1)NCCc1ccc(Cl)cc1	.	.	-2%	-17%	.	.	.	.
CCNc1cc(N2CCC(CCC(=O)NCCc3ccccn3)CC2)ncn1	i	-8%	-24%	-6%	.	.	.	.
CNc1nccc(N2CCC(CC(=O)N3CCN(c4ccccc4C)CC3)CC2)n1	i	?	45µM*	28µM*	?	?	7%	?
CCOC(=O)c1cccc(NC(=O)N2CC[C@@H](CC(=O)Nc3ccccc3)[C@@H](CC)C2)c1	i	-1%	-20%	-5%	.	.	.	.
CC(C)C1=NOC2(CCN(Cc3ccc(C(F)(F)F)cc3)CC2)C1	i	11µM*	?	?	25µM*	31µM*	1%[86.2 µM]	20µM*
O=C(NCc1ccncc1)c1nc2c(o1)CCN(Cc1nccs1)CC2	i	-16%[70.6 µM]	-22%[138 µM]	?	.	.	.	.
